The campaign covered roughly 340,000 compounds. About 1,000 (0.29%) were called active. Cut-off read from the data, not from the text of the source: inconclusive = inhibition above about 29% without an active follow-up result; inactive = below that. A selection follows. Entries with a potency or affinity are not part of this list.

We go through 95 molecules from PubChem BioAssay AID588689 (Southern Research Specialized Biocontainment Screening …, 2011).

The test deals with Genome polyprotein (Dengue virus type 2 (strain 16681-PDK53)) (UniProt P29991). Nature of the test: flavivirus cap methylation enzyme inhibition – biochemical, confirmation dose response, primary screen (AID 588689). The note with it: Dengue-2 NS5 methyltransferase capping enzyme assay, at 25 µM, stronger effect = higher value.
Setting [1] is: measured here: pilot screen replicate inhibition.

Broadly, the inhibition is the relative decrease from the control value, in per cent. `O=C(Nc1ccc(S(=O)(=O)N2CCOCC2)cc1)c1ccc2c(c1)S(=O)(=O)c1ccccc1C2=O`: the inhibition was -4.52% (inactive). Same read-out and setting: the same measure for `O=C(Nc1cc(S(=O)(=O)N2CCOCC2)ccc1N1CCCC1)c1ccc2c(c1)S(=O)(=O)c1ccccc1C2=O`: -7.41% (inactive); for `COCc1nc(-c2cc(Br)ccc2OC)no1`: -4.06% (inactive).

`CCn1c(O)c(C=Nc2ccccc2)oc1=S`: the inhibition is -8.34% (inactive). As for `Cc1nc2ccc(NC(=O)c3ccc([N+](=O)[O-])cc3[N+](=O)[O-])cc2s1`, the inhibition is -5.18% (inactive). Take `Cc1nc2ccc(NC(=O)c3ccc(Cl)c([N+](=O)[O-])c3)cc2s1`: the inhibition is -4.44% (inactive).

Turning to `COc1cccc(NC(=S)N2CCC(c3ccc(C)cc3)C2)c1` (stereo not drawn), the inhibition was -1.96% (inactive).

Regarding `COc1ccc(CCNC(=O)c2nnn(CC(=O)Nc3c(C)cc(C)cc3C)c2N)cc1OC`, the inhibition is -7.1% (inactive).

As to `COc1cc(NC(=O)c2ccc(COCC(F)(F)F)o2)cc(OC)c1OC`, the inhibition was 0% (inactive). Still for that read-out and setting: the same measure for `COc1ccc(N2C(=O)CC(C)(C)CC2=O)cc1OC`: 0% (inactive). Take `CCOc1ccc(CC(=O)C2C(=O)CC(C)(C)CC2=O)cc1OCC`: the inhibition was -13.1% (inactive). For the molecule `COc1ccc(NC(=O)c2ccc(COCC(F)(F)F)cc2)cc1OC`, the inhibition was -2.91% (inactive). The same measure, in the same setting: the same measure for `COc1cc(C(O)C(=O)O)ccc1O` (stereo not drawn): -7.33% (inactive); for `COc1cc(C(C2C(=O)CC(C)(C)CC2=O)C2C(=O)CC(C)(C)CC2=O)ccc1OC(C)=O`: -2.35% (inactive). On to `CC1(C)CC(=O)C(C(c2ccccc2F)C2C(=O)CC(C)(C)CC2=O)C(=O)C1`, for which the inhibition is 22.6% (inactive). On the same count and under the same terms, the same measure for `O=C(/C=C1\SC(=O)NC1=O)Nc1ccc(F)cc1`: 0% (inactive); for `Cc1cc(Br)ccc1NC(=O)CNC(=O)CSc1n[nH]c(N)n1`: -4.68% (inactive); for `O=C(COC(=O)c1cc(Cl)ccc1O)Nc1cc(C(F)(F)F)ccc1N1CCOCC1`: -3.11% (inactive). Still for that read-out and setting: as for `CCCN1Cc2cccc(C(=O)NCCc3cccc(C)c3)c2C1=O`, the figure is 3.25% (inactive). On to `COc1cc(NC2=CC(=O)CC(C)(C)C2)cc(OC)c1OC`, for which the inhibition was 1.61% (inactive). The same measure, in the same setting: as for `COc1cc(C2CC(=O)OC3=C2C(=O)CC(C)(C)C3)cc(OC)c1OC` (stereo not drawn), the figure is 2.26% (inactive); as for `CCOc1ccc(S(=O)(=O)NC(C)(C)C)cc1-c1nc2c(C(C)(C)C)nn(C)c2c(=O)[nH]1`, -2.73% (inactive). Regarding `Cc1cc[n+](-c2ccccc2)c2ccccc12`, the inhibition is -10.7% (inactive). As to `O=C(CSCc1c(F)cccc1Cl)NCc1ccco1`, the inhibition is -1.37% (inactive). In the case of `CCN(CC)S(=O)(=O)c1ccc(C(=O)NCC2CCCCC2)cc1`, the inhibition is 2.49% (inactive).

Consider `O=C(Nc1ccc(F)cc1)c1cc2cc(Cl)ccc2[nH]1`, for which the inhibition was 1.32% (inactive). Same read-out and setting: the same measure for `COc1ccc(-c2ccc(SCC(=O)N3CC(=O)Nc4ccccc43)nn2)cc1`: -4.15% (inactive). For the molecule `CCn1cc(/C=C/C(=O)NCc2c(C)nn(C)c2C)cn1`, the inhibition is -7.26% (inactive). Turning to `O=C1NC(=S)S/C1=C\c1ccc2ccccc2c1`, the inhibition was -15.5% (inactive). For the molecule `C(=N\n1cnnc1)/c1cccc(OCCOc2ccccc2)c1`, the inhibition is -9.55% (inactive). For the molecule `Cc1ccc(OCCN2C(=O)c3ccccc3C2=O)c(C)c1`, the inhibition was 1.61% (inactive).

As to `COc1ccccc1OCCCOc1cccc(/C=C2\SC(=O)NC2=O)c1`, the inhibition is -1.96% (inactive). Besides, the inhibition under setting [1] came to 6.37%. For the molecule `O=C1NC(=S)N/C1=C/c1ccc2ccccc2c1`, the inhibition was 5.93% (inactive). In addition, the inhibition under setting [1] was determined as 2.73%. For the molecule `O=C1NC(=O)/C(=C/c2cccc(O)c2)N1`, the inhibition is 1.96% (inactive). As for `CNC(=O)NC(=O)CSc1nc2cc(C(=O)OC)ccc2c(=O)n1-c1ccccc1`, the inhibition is -2.77% (inactive). Still for that read-out and setting: as for `COc1ccc2nc(C)cc(SCC(NC(C)=O)C(=O)OC(C)C)c2c1` (stereo not drawn), the figure is 0.78% (inactive). On the same count and under the same terms, as for `COc1ccccc1C(=O)Nc1ncc2c(n1)CC(c1ccco1)CC2=O` (stereo not drawn), the figure is -1.36% (inactive); as for `O=C(NCc1ccccn1)c1cc(S(=O)(=O)N2CCCCCC2)ccc1Cl`, 1.3% (inactive); as for `COc1cc(C(=O)O/N=C2\C=CC(=O)C(C)=C2)cc(OC)c1OC`, -39% (inactive). On the same count and under the same terms, as for `Oc1ccc(/C=N/N2CCN(C3c4ccccc4-c4ccccc43)CC2)cc1`, the figure is -2.06% (inactive); as for `COc1ccc(N)c2c1C(=O)c1ccccc1C2=O`, -1.95% (inactive); as for `COc1ccc(OC)c2c1CCC2=O`, 0% (inactive). For the molecule `CCOc1ccc(S(=O)(=O)N2CCCCC2)cc1NC(=O)C1COc2ccccc2O1` (stereo not drawn), the inhibition was 1.45% (inactive). Turning to `O=C(NCc1ccccc1)c1cnc(Cl)c(Cl)c1`, the inhibition was -7.44% (inactive).

As for `COC(=O)c1ccc(COc2cccnc2[N+](=O)[O-])cc1`, the inhibition was 0% (inactive).

Take `O=C(N/N=C/c1cccc(Cl)c1)C1CCCC1`: the inhibition is 0% (inactive). Same read-out and setting: as for `Cc1ccc(C(=O)Nc2ccc(O)cc2C(=O)O)cc1`, the figure is -8.03% (inactive); as for `O=C(Nc1ccccc1C(=O)O)c1cccc(S(=O)(=O)Nc2ccc(Br)cc2)c1`, 22.4% (inactive); as for `CC(=O)Nc1cccc(C(=O)Nc2ccccc2C(=O)O)c1`, 3.9% (inactive). The same measure, in the same setting: as for `O=C(Nc1ccccc1C(=O)Nc1ccccc1C(=O)O)c1ccccc1`, the figure is 2.59% (inactive); as for `Cc1cccc(C(=O)Nc2ccc(O)cc2C(=O)O)c1`, 14.3% (inactive). Still for that read-out and setting: the same measure for `O=C(Nc1ccccc1C(=O)O)c1ccccc1`: -0.69% (inactive); for `Cc1ccc(C(=O)Nc2ccccc2C(=O)O)cc1S(=O)(=O)Nc1ccccc1`: 3.97% (inactive). Consider `O=C(Nc1ccccc1C(=O)O)c1cccc(F)c1`, for which the inhibition is 3.35% (inactive).

Consider `Cc1cccc(N(CC(O)CN2CCOCC2)S(=O)(=O)c2ccccc2)c1` (stereo not drawn), for which the inhibition was 0% (inactive). The same measure, in the same setting: as for `Cc1cc(-c2ccccc2N)n[nH]1`, the figure is -5.29% (inactive); as for `CCN(C(=O)COC(=O)c1ccccc1NCCO)c1cccc2ccccc12`, 6.52% (inactive). The same measure, in the same setting: the same measure for `COc1ccc(NC(=O)c2ccc(-c3ccccc3C(F)(F)F)o2)cc1`: -7.03% (inactive); for `COc1cc(C2c3cc4c(cc3OC(NCCc3ccccc3)C2C)OCO4)cc(OC)c1OC` (stereo not drawn): -4.03% (inactive).

Regarding `COc1ccc(S(N)(=O)=O)cc1C(=O)OCC(=O)Nc1sccc1C#N`, the inhibition was -21% (inactive). Still for that read-out and setting: as for `COc1ccccc1N(CC(=O)NCCSc1ccccc1)S(=O)(=O)c1ccccc1`, the figure is -5.79% (inactive); as for `O=C(CSc1ncn[nH]1)N1N=C2/C(=C/c3ccco3)CCCC2C1c1ccco1` (stereo not drawn), -4.57% (inactive); as for `Cc1ccccc1C(=O)Nc1nnc(SC(C)C)s1`, -3.88% (inactive). In the case of `Cc1ccc(-n2nc3c(=O)n(CC(=O)NCCCc4ccccc4)nc(C)c3c2C)cc1`, the inhibition was -3.57% (inactive). As for `CC(C)(C)OC(=O)N1CCCC(C(=O)CC#N)C1` (stereo not drawn), the inhibition is -13.4% (inactive). Regarding `CC1/C(=N/O)CC(c2ccccc2)NC1c1ccccc1` (stereo not drawn), the inhibition was 3.42% (inactive). On the same count and under the same terms, as for `COCCNc1nc(NCc2ccccc2)c2cnn(C)c2n1`, the figure is -7.24% (inactive). Same read-out and setting: the same measure for `CN(C)CCCN1CC(=O)N2[C@@H](Cc3c([nH]c4ccccc34)C2(C)C)C1=O`: 5.89% (inactive). Consider `COc1ccc(CCC(=O)Nc2sc(C(=O)N(C)C)c(C)c2C#N)cc1`, for which the inhibition is 2.58% (inactive). The same measure, in the same setting: as for `Cc1ccc(Nc2ccc(C(=O)O)cc2[N+](=O)[O-])cc1`, the figure is 17% (inactive); as for `COc1ccc(Nc2ccc(C(=O)O)cc2[N+](=O)[O-])cc1`, 3.64% (inactive).

On to `COc1ccc(C(C)=O)cc1COC(=O)CNC(=O)C1CCCCC1`, for which the inhibition was 10.9% (inactive). As for `Cc1cccc(-c2nnc(SCC3CNC(=O)O3)n2-c2ccc(Cl)cc2)c1` (stereo not drawn), the inhibition was -12.5% (inactive). In the case of `Cc1sc(NC(=O)C2C3C=CC(C3)C2C(=O)O)c(C(N)=O)c1-c1ccc(C(C)C)cc1` (stereo not drawn), the inhibition is -5.14% (inactive).

Regarding `Cc1sc(NC(=O)C2C3CCC(C3)C2C(=O)O)c(C(N)=O)c1-c1ccc(C(C)(C)C)cc1` (stereo not drawn), the inhibition is 7.13% (inactive). Regarding `CC(C)=C1C2CCC1C(C(=O)Nc1sc(C)c(-c3ccc(C(C)C)cc3)c1C(N)=O)C2C(=O)O` (stereo not drawn), the inhibition was 2.89% (inactive). The same measure, in the same setting: the same measure for `Cc1sc(NC(=O)C2CCCCC2C(=O)O)c(C(N)=O)c1-c1ccccc1` (stereo not drawn): -2.08% (inactive).

With `COc1ccc(NC(=O)CN2CCN(S(=O)(=O)N(C)C)CC2)cc1`, the inhibition is 2.61% (inactive). Under setting [1], the inhibition was 3.63%. `Cc1c(C(=O)c2ccc(Cl)c(Cl)c2)cnc2cc3c(cc12)OCO3`: the inhibition was 0.78% (inactive).

With `Nc1c(C(=O)O)sc2nc(-c3ccccc3)cc(-c3ccccc3)c12`, the inhibition was -27% (inactive). On to `Nc1c(C(=O)O)sc2nc(-c3ccccc3)cc(-c3ccc(F)cc3)c12`, for which the inhibition was -4.6% (inactive). On to `CCOC(=O)CC1COc2ccccc2N1C(=O)c1cccc([N+](=O)[O-])c1` (stereo not drawn), for which the inhibition is -0.68% (inactive). The same measure, in the same setting: the same measure for `CCOc1ccc(N2C(=O)CC(N(Cc3ccco3)C(=O)CCC(=O)O)C2=O)cc1` (stereo not drawn): -7.79% (inactive); for `Cc1c(C(=O)OCC(=O)NC2CC2)oc2ccc(Br)cc12`: 4.33% (inactive). As for `CNCc1ccccc1Sc1cc(O)ccc1O`, the inhibition is -2.55% (inactive). Turning to `CNCc1ccccc1Sc1cccc(O)c1`, the inhibition is -3.83% (inactive).

As for `Cc1cc(NC(=O)CSc2ccccn2)cc(NC(=O)CSc2ccccn2)c1`, the inhibition was -6.51% (inactive). Still for that read-out and setting: the same measure for `O=C1c2ccccc2C(=O)c2cc(S(=O)(=O)Nc3ccccc3)ccc21`: -0.73% (inactive).

On to `O=C(O)c1cccc(S(=O)(=O)Nc2ccc(-c3ccccc3)cc2)c1`, for which the inhibition is -3.98% (inactive). In the case of `O=C(O)c1cccc(NS(=O)(=O)c2ccc3c(c2)C(=O)c2ccccc2C3=O)c1`, the inhibition was 16.2% (inactive). Same read-out and setting: the same measure for `O=C(O)c1cccc(NS(=O)(=O)c2ccc(Oc3ccc(S(=O)(=O)Nc4cccc(C(=O)O)c4)cc3)cc2)c1`: 13.8% (inactive); for `O=C(O)c1ccc(Cl)c(S(=O)(=O)Nc2ccc(S(=O)(=O)N3CCCC3)cc2)c1`: -5.16% (inactive). In the case of `O=C(O)c1ccc(NS(=O)(=O)c2cc(Cl)ccc2Cl)cc1`, the inhibition is -2.78% (inactive). Turning to `O=C(O)c1ccc(Cl)c(S(=O)(=O)Nc2ccccc2Cc2ccccc2)c1`, the inhibition was -0.83% (inactive). Still for that read-out and setting: the same measure for `O=C(O)c1ccc(F)c(S(=O)(=O)Nc2ccccc2Cl)c1`: 4.09% (inactive).
